SMILES strings stand for the structures. Inconclusive results are not listed. Calls of active or inactive are those of the source. How the source made its calls: active means hit-call score of the fitted dose curve at least 0.9, where 1 is the maximum; inconclusive means response in the unintended direction; inactive means score below 0.9.

Test [1] deals with human Phosphodiesterase 4A1 (PDE4A1), PDE4A (gene 5141) (UniProt P27815). Nature of the test: NVS_ENZ_hPDE4A1: NovaScreen (NVS) Enzymatic Assay for human Phosphodiesterase 4A1 (PDE4A1) (AID 2283191). In short, it runs like this:
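Cell-free recombinant human PDE4A1 with fluorescent substrate; product separated by electrophoretic mobility shift, 1 h. Screened at 25 uM, then up to 50 uM in concentration-response; loss of signal fitted against DMSO.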

The target in test [2] is human Esterase Plasma (ES), BCHE (gene 590) (UniProt P06276). The test is described as follows: NVS_ENZ_hES: NovaScreen (NVS) Enzymatic Assay for human Esterase Plasma (ES) (AID 2283157). In short, it runs like this: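 Chemicals were added to plasma-extracted human enzyme in a cell-free format, and activity was read colorimetrically after 0.25 hour. Activity loss was referenced to DMSO; concentration-response top dose was 50 uM.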

Test [3] has as its target human c-Jun N-terminal Kinases (JNK2), MAPK9 (gene 5601) (UniProt P45984). The test is described as follows: NVS_ENZ_hJNK2: NovaScreen (NVS) Enzymatic Assay for human c-Jun N-terminal Kinases (JNK2) (AID 2283171). The essentials: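 Cell-free recombinant human JNK2 activity assay; fluorescent substrate and product separated by electrophoretic mobility shift, read 1 h after dosing. Primary duplicate screen at 25 uM; actives run in concentration-response up to 50 uM, relative to DMSO.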

Test [4] concerns the target Mitogen-activated protein kinase 3 (Homo sapiens) (UniProt P27361). The test is described as follows: NVS_ENZ_hMAPK3: NovaScreen (NVS) Enzymatic Assay for human Mitogen-Activated Protein Kinase 3 (MAPK 3) (AID 2283177). The essentials: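 Cell-free enzymatic assay with recombinant protein and specific substrate; fluorescence and electrophoretic mobility shift read-out 1 h after dosing. Primary screen duplicate at 25 uM; actives then run in concentration-response up to 50 uM, loss of signal versus DMSO.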

The target of test [5] is human NIMA (Never In Mitosis Gene A)-Related Kinase 2 (NEK2), NEK2 (gene 4751) (UniProt P51955). Nature of the test: NVS_ENZ_hNEK2: NovaScreen (NVS) Enzymatic Assay for human NIMA (Never In Mitosis Gene A)-Related Kinase 2 (NEK2) (AID 2283188). The essentials:
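Cell-free NEK2 enzyme activity after 1 h exposure, read by fluorescence with electrophoretic mobility shift separating substrate and product. Primary screen in duplicate at 25 uM; actives then run as concentration series. Loss of signal versus DMSO scored.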

The target of test [6] is human Janus Kinase 2 (Jak2), JAK2 (gene 3717) (UniProt O60674). The test is described as follows: NVS_ENZ_hJak2: NovaScreen (NVS) Enzymatic Assay for human Janus Kinase 2 (Jak2) (AID 2283169). In short, it runs like this: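 Cell-free recombinant human JAK2 enzyme activity assay, fluorescence/electrophoretic mobility shift read 1 h after dosing. Screened in duplicate at 25 uM, then concentration-response up to 50 uM; activity as signal loss relative to DMSO.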

Test [7] concerns the target human Matrix Metalloproteinase-7 (MMP7), MMP7 (gene 4316) (UniProt P09237). The test is described as follows: NVS_ENZ_hMMP7: NovaScreen (NVS) Enzymatic Assay for human Matrix Metalloproteinase-7 (MMP7) (AID 2283183). The essentials: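 Cell-free fluorescence enzymatic assay read 1 h after compound addition, activity loss analyzed against DMSO. Primary duplicate testing at 25 uM; compounds meeting threshold rerun in singleton concentration-response up to 50 uM.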

Test [8] has as its target human Matrix Metalloproteinase-9 (MMP9), MMP9 (gene 4318) (UniProt P14780). The test is described as follows: NVS_ENZ_hMMP9: NovaScreen (NVS) Enzymatic Assay for human Matrix Metalloproteinase-9 (MMP9) (AID 2283190).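 Further: active means inhibition seen as loss of fluorescence signal versus DMSO.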 The essentials:
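Extracted enzyme, fluorescent substrate, 1 h post-dose read. Single conc 25 uM in duplicate, then concentration series for actives. Activity = signal loss relative to DMSO negative control.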

The target in test [9] is human Matrix Metalloproteinase-2 (MMP2), MMP2 (gene 4313) (UniProt P08253). The test is described as follows: NVS_ENZ_hMMP2: NovaScreen (NVS) Enzymatic Assay for human Matrix Metalloproteinase-2 (MMP2) (AID 2283184). The essentials: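 Cell-free recombinant MMP2 activity with a fluorescent substrate, read 1 h after dosing. Primary screen in duplicate at 25 uM; actives then run in concentration series; loss of signal fitted versus DMSO.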

Test [10] addresses human Ephrin type-A Receptor 1 (EphA1), EPHA1 (gene 2041) (UniProt P21709). Nature of the test: NVS_ENZ_hEphA1: NovaScreen (NVS) Enzymatic Assay for human Ephrin type-A Receptor 1 (EphA1) (AID 2283158).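 Further: activity is signal loss versus DMSO meaning EphA1 kinase inhibition.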 The essentials: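 Cell-free enzymatic assay with recombinant EphA1 and fluorescent substrate; product separated by electrophoretic mobility shift, fluorescence intensity read 1 hour after dosing. Loss of signal versus DMSO baseline; primary duplicate screen at 25 uM, actives followed to 50 uM top concentration.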

The target of test [11] is human LYN Proto-Oncogene, Src family Tyrosine Kinase (LynA), LYN (gene 4067) (UniProt P07948). The test is described as follows: NVS_ENZ_hLynA: NovaScreen (NVS) Enzymatic Assay for human LYN Proto-Oncogene, Src family Tyrosine Kinase (LynA) (AID 2283173). In short, it runs like this: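 Recombinant kinase with fluorescent substrate; product separated from substrate by electrophoretic mobility shift and read 1 h after dosing. Duplicate screen at 25 uM, then concentration-response up to 50 uM; activity scored as signal loss against DMSO.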

Test [12] has as its target human Matrix Metalloproteinase-3 (MMP3), MMP3 (gene 4314) (UniProt P08254). The test is described as follows: NVS_ENZ_hMMP3: NovaScreen (NVS) Enzymatic Assay for human Matrix Metalloproteinase-3 (MMP3) (AID 2283185). The essentials:
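Cell-free recombinant human MMP3 activity, fluorescence intensity read 1 h after dosing. Primary screen duplicate at 25 uM, actives retested in concentration series; loss of signal vs DMSO baseline.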

In test [13] the target is Collagenase 3 (Homo sapiens) (UniProt P45452). The test is described as follows: NVS_ENZ_hMMP13: NovaScreen (NVS) Enzymatic Assay for human Matrix Metalloproteinase-13 (MMP13) (AID 2283182). In short, it runs like this: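 Recombinant MMP13 cleaving fluorescent substrate, cell-free, measured 1 h after dosing. Primary duplicate screen at 25 uM; actives tested in concentration-response up to 50 uM; loss of signal relative to DMSO.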

Test [14] has as its target Protein deacetylase HDAC6 (Homo sapiens) (UniProt Q9UBN7). The test is described as follows: NVS_ENZ_hHDAC6: NovaScreen (NVS) Enzymatic Assay for human Histone Deacetylase 6 (HDAC6) (AID 2283164). In short, it runs like this: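 Recombinant human HDAC6 with fluorescent substrate, 1 h; product separated from substrate by electrophoretic mobility shift. Primary screen in duplicate at 25 uM; actives retested singly in concentration-response up to 50 uM, fitted relative to DMSO.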

Chain of human Matrix Metalloproteinase-7 (MMP7), MMP7 (gene 4316) (P09237 whole entry, looked up): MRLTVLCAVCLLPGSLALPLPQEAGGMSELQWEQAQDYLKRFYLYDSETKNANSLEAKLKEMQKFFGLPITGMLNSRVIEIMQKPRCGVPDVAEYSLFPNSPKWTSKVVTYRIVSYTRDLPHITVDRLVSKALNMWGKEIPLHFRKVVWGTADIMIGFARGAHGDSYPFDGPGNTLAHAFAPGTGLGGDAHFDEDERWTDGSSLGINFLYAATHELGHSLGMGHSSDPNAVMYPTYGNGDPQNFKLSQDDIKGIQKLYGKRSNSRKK
Chain of human Phosphodiesterase 4A1 (PDE4A1), PDE4A (gene 5141) (P27815 whole entry, looked up): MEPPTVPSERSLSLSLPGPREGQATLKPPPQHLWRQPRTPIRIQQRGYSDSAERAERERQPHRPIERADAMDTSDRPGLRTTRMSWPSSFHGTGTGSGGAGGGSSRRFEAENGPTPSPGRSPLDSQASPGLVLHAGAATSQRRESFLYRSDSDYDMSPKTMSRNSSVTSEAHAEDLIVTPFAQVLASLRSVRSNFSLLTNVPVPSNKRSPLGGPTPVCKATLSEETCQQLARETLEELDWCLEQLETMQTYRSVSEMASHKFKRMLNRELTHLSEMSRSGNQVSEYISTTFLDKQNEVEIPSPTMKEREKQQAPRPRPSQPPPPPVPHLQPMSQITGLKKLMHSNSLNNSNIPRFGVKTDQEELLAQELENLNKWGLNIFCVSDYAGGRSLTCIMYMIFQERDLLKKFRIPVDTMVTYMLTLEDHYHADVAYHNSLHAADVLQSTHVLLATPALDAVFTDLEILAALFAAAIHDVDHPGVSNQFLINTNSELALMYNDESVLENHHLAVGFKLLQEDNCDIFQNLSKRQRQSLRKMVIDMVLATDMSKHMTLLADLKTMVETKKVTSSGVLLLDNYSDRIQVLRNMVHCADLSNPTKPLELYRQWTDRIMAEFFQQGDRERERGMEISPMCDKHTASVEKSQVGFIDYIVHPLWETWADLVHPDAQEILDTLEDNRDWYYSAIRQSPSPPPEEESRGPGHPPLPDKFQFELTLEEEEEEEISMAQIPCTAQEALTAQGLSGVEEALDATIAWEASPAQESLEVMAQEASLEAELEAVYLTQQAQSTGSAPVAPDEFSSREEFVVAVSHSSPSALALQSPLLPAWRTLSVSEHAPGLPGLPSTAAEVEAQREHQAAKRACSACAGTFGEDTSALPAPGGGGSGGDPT
Chain of human Matrix Metalloproteinase-9 (MMP9), MMP9 (gene 4318) (P14780 whole entry, looked up): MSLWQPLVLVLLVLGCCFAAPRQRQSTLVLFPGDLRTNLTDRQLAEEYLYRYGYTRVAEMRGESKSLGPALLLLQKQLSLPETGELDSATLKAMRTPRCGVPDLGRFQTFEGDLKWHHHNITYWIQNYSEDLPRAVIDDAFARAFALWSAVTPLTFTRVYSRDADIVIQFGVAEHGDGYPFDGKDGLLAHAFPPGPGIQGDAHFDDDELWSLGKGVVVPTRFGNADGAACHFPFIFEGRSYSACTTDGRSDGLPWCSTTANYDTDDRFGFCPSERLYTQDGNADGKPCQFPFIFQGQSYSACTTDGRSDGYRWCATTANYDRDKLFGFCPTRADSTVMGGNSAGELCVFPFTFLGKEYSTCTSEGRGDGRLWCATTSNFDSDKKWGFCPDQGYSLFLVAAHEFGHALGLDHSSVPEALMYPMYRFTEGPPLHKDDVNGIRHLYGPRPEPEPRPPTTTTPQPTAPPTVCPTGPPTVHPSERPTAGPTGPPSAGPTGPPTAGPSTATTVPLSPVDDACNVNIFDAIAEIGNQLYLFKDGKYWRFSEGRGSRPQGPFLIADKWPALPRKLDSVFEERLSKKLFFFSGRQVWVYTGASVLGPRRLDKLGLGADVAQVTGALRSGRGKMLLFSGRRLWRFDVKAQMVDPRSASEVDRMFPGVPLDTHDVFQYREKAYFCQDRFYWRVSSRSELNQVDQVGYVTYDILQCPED
Chain of human Esterase Plasma (ES), BCHE (gene 590) (P06276 whole entry, looked up): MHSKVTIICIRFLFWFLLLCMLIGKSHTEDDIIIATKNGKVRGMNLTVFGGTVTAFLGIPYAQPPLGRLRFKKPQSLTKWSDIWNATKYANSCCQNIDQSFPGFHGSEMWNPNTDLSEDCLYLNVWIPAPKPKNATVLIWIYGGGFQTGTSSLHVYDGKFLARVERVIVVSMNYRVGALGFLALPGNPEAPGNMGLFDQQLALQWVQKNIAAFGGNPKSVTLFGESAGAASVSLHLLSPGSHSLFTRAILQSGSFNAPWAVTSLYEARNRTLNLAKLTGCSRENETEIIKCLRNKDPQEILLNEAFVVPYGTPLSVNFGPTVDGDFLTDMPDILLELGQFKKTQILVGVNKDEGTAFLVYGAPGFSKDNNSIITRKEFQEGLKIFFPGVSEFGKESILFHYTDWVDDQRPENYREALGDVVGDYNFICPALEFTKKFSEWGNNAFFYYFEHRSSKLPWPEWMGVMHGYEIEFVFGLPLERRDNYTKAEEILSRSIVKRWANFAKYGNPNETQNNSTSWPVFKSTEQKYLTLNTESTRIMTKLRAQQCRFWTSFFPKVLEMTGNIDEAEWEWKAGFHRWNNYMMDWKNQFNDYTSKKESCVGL
Chain of human Matrix Metalloproteinase-2 (MMP2), MMP2 (gene 4313) (P08253 whole entry, looked up): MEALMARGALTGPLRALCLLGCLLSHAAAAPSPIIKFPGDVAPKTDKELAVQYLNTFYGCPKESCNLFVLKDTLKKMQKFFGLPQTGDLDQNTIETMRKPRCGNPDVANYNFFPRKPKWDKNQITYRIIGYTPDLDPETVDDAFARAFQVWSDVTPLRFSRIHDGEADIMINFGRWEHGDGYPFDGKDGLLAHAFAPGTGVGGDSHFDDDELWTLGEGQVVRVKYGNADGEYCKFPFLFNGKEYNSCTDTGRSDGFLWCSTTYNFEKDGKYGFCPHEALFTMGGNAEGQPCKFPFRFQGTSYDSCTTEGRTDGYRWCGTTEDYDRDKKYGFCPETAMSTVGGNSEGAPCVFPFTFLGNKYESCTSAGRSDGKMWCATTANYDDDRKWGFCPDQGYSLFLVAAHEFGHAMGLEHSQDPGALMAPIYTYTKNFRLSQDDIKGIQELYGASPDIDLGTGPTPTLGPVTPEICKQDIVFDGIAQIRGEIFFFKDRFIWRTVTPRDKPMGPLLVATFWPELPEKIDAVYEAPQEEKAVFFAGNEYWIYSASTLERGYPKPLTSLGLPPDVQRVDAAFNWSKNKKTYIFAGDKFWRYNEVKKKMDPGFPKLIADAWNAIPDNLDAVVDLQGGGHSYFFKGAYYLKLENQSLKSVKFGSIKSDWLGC
Chain of Mitogen-activated protein kinase 3 (Homo sapiens) (P27361 whole entry, looked up): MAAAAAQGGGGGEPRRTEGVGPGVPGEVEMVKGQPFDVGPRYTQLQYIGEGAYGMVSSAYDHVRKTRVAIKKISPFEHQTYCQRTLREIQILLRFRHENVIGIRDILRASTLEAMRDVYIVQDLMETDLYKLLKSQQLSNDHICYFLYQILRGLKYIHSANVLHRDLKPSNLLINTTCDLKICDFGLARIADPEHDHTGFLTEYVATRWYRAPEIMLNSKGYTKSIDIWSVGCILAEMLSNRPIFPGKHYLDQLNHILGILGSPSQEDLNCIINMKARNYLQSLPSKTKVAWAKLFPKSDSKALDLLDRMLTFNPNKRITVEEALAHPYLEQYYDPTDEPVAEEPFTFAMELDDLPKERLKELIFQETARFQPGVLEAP
Chain of human c-Jun N-terminal Kinases (JNK2), MAPK9 (gene 5601) (P45984 whole entry, looked up): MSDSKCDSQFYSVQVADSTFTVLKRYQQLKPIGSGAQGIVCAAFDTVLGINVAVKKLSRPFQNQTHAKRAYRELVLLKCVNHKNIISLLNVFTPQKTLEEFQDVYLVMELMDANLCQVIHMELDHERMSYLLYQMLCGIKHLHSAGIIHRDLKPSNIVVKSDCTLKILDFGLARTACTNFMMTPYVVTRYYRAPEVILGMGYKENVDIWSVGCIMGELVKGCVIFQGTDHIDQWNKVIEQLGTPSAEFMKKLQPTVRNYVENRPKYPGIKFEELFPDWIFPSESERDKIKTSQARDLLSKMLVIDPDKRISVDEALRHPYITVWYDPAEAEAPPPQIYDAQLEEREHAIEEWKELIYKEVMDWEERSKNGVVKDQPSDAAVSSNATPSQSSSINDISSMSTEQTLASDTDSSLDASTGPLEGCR
Chain of human LYN Proto-Oncogene, Src family Tyrosine Kinase (LynA), LYN (gene 4067) (P07948 whole entry, looked up): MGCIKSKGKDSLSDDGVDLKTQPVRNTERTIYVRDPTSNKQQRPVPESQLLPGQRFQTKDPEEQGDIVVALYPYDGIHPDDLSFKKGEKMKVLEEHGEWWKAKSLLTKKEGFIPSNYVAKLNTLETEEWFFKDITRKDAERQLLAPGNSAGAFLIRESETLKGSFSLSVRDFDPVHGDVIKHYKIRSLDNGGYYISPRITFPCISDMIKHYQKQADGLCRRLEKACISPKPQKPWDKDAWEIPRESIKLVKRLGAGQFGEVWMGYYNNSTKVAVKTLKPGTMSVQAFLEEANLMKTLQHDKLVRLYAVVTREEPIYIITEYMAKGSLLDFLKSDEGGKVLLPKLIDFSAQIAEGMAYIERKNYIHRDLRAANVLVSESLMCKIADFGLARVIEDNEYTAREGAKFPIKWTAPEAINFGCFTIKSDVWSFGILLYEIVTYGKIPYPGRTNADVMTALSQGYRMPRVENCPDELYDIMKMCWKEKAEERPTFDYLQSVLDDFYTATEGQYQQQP
Chain of human NIMA (Never In Mitosis Gene A)-Related Kinase 2 (NEK2), NEK2 (gene 4751) (P51955 whole entry, looked up): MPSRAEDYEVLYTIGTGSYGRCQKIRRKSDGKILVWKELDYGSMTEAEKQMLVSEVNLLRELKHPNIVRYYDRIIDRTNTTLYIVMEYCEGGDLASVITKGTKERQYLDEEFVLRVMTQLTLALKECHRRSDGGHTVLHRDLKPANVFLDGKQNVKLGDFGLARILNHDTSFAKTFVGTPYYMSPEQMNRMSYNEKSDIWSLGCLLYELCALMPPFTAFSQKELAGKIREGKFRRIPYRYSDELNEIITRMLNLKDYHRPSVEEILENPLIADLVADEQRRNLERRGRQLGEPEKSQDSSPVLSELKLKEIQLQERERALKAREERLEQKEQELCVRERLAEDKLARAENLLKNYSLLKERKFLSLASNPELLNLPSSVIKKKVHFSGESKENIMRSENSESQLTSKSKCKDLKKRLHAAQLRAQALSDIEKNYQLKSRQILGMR

As for `COP(=S)(OC)Oc1ccc([N+](=O)[O-])c(C)c1`, the compound was classed as inactive in test [1]. On to `CC1(C)CCC(=Cc2ccc(Cl)cc2)C1(O)Cn1cncn1` (configuration not stated), for which the result in test [2] was inactive. With `COC(=O)NS(=O)(=O)c1ccc(N)cc1`, the compound was called inactive in [3] and in test [4]. In the case of `Cn1c(-c2ccccc2)cc(-c2ccccc2)[n+]1C`, the AC50 (commonly the midpoint of the concentration-response curve, whichever way the signal moves) in test [2] is 4.69 µM (active). Further, the result in [5] was inactive. Take `Nc1cnn(-c2ccccc2)c(=O)c1Cl`: the compound was classed as inactive in [6]. Take `CCN(CC)c1nc(C)cc(OP(=S)(OC)OC)n1`: the call in test [7] and in [8] was inactive. The half-maximal activity concentration (AC50) in test [1] was 25 µM (active). Take `CCN(CC)C(=O)C(C)Oc1cccc2ccccc12` (configuration not stated): the concentration at half-maximal activity (AC50) in [2] was 16.7 µM (active). Further, the call in [8] was inactive. Regarding `CS(=O)(=O)c1ccc(C(=O)C2C(=O)CCCC2=O)c([N+](=O)[O-])c1`, the half-maximal activity concentration (AC50) in test [9] is 1.59 µM (active). With `O=C(O)c1c(Cl)ccc2cc(Cl)cnc12`, the half-maximal activity concentration (AC50) in test [2] was 8.48 µM (active).

`Nc1c(Cl)c(Cl)nc(C(=O)O)c1Cl`: in [3], the result was inactive. Regarding `N#Cc1c[nH]cc1-c1cccc2c1OC(F)(F)O2`, the compound was called inactive in test [10] and in test [11]. `COC(=O)c1c(C(F)F)nc(C(F)(F)F)c(C2=NCCS2)c1CC(C)C`: the call in [7] and in test [12] was inactive. On to `COP(=O)(OC)O/C(C)=C/C(=O)N(C)C`, for which the concentration at half-maximal activity (AC50) in test [2] is 17.4 µM (active). Take `COC(=O)NC(=S)Nc1ccccc1NC(=S)NC(=O)OC`: the outcome in [8] and in [1] was inactive. As for `CN=C=S`, in [13], the call was inactive. Consider `CC(C)=CC1C(C(=O)OCc2coc(Cc3ccccc3)c2)C1(C)C` (configuration not stated), for which the AC50 in [7] is 6.48 µM (active). Further, the result in [9] was inactive.

On to `COP(=S)(OC)SCn1nnc2ccccc2c1=O`, for which the call in test [14], in test [4] and in test [8] was inactive. On to `Cc1nc(N(C)C)nc(OC(=O)N(C)C)c1C`, for which the AC50 in test [2] was 16.9 µM (active). With `CCOP(=O)(OCC)Oc1nc(Cl)c(Cl)cc1Cl`, the AC50 is 0.00463 µM (active) in test [2] and 25 µM (active) in test [1]. Regarding `CCC(C)n1c(=O)[nH]c(C)c(Br)c1=O` (configuration not stated), in [1], the AC50 is 25 µM (active).

Source of the values: PubChem BioAssay (EPA / NIEHS).
